Most compounds without a hit are left out; they make up all but 5.6% or so of the library.
VP16 counter = counter-screen for ROR gamma inhibitors: Gal4-VP16 reporter; Potency, µM (doses to about 53.6 µM), inactives show top-dose activity, negative = inhibition, usual class: inhibitors; Drosophila S2 Gal4-VP16 UAS-luciferase, luminescence, 20 h; actives 3.5% (n = 310,000); AID 2546;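 note: Gal4-VP16 expression switched on by copper sulfate through the metallothionein promoter; potency is the fitted concentration of half-maximal effect; nearly all actives have a fitted effect of over 50% in size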
PKM2 act = PKM2 (human) enzyme activation. P14618. purified PKM2, Kinase-Glo ATP luminescence, activation; response scale: 0% is enzyme alone, no compound. Potency, µM (top dose mostly 57.5 µM), for inactives: at the top dose activation, usual class: activators. actives 0.34% (n = 260,000). AID 1631; note: potency is the fitted concentration of half-maximal effect; nearly all actives have a fitted effect of over 55% in size
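Purified hPK-M2 (>95% pure) converted ADP (0.1 mM final) to ATP with 0.5 mM PEP in 50 mM imidazole pH7.2, KCl, MgCl2, Tween 20, BSA; 1 h at room temperature. ATP detected by Kinase-Glo luminescence.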
Six1-Eya2 inh = blocks human Six1 binding to Eya2. actives 0.56% (n = 360,000). activity change, % (test concentration not listed). AlphaScreen GST-Six1/His-Eya2 binding, biochemical; active compounds read low. AID 651725. Q15475+O00167; in the data active = activity change below about -65%; inconclusive = mostly about -30% to -63%
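AlphaScreen with GST-Six1 and His-Eya2 (5X mix: 250 nM and 500 nM), glutathione donor and nickel acceptor beads; buffer 50 mM Tris pH 8.0, 300 mM NaCl, 1 mM TCEP; 1 h at 37 C in the dark.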
CtBP-E1A blk = inhibitors of CtBP/E1A interaction; AlphaScreen GST-E1A/His-CtBP binding, 1536-well; active compounds read low; activity change, % (test concentration not listed); actives 0.49% (n = 340,000); in the data active = activity change below about -65%; inconclusive = mostly about -30% to -63%
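Steps: dispense buffer (Tris pH 8.0, NaCl 300 mM, TCEP 1 mM, BSA, Tween 20); add 5X protein mix (GST-E1A, His-CtBP, 125 nM each); pin 23 nL compound; 2 h at 37 °C, dark; add 5X beads (50 ug/mL); 1 h; read.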
RORgamma inh = blocks mouse ROR gamma transcriptional activity. actives 5.4% (n = 310,000). Drosophila S2 Gal4-RORgamma UAS-luciferase reporter, 20 h. P51450. Potency, µM (top dose mostly 53.6 µM), without a hit: top-dose activity change, negative = inhibition, usual class: inhibitors. AID 2551; note: potency is the fitted concentration of half-maximal effect; nearly all actives have a fitted effect of over 60% in size
Target sequence (P51450 whole entry, looked up, the tested form may be a part): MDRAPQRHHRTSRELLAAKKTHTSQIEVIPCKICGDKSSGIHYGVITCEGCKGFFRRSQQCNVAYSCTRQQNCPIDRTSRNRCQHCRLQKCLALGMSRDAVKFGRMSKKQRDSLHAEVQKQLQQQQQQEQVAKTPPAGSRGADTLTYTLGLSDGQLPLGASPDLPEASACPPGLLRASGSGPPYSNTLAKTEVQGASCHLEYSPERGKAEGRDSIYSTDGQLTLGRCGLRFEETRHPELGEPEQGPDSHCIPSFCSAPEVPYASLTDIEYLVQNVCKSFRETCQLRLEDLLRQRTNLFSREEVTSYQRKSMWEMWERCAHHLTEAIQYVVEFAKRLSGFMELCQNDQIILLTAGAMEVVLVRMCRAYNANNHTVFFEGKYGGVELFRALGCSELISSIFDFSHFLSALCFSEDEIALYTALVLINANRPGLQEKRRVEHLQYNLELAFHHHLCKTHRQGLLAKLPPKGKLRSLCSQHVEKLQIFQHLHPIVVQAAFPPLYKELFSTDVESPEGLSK
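Using a luciferase readout, inhibitors were identified by reduced reporter activity in Drosophila cells coexpressing a copper-inducible Gal4–ROR gamma fusion and UAS-driven Photinus luciferase, incubated 20 hr after 700 uM copper sulfate.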
The depositor's hits bear a star; ? = inconclusive; · = not tested or not shown; [ ] = remark or other dose. Unless noted, calls come from the whole dose curve; as a rule, active = well fitted curve in the direction sought with a large enough effect; inconclusive = small, poorly fitted or top-dose-only effect, or another doubt; inactive = no such curve, though single readings can be large; an effect the other way counts as inactive or inconclusive. % is set by controls: 0 for no effect and ±100 for the full control effect.

SMILES | VP16 counter | PKM2 act | Six1-Eya2 inh | CtBP-E1A blk | RORgamma inh
O=C(NC(=S)N1CCN(C2CCCCC2)CC1)c1ccccc1 | 3.2µM* | 0% | -2 | 0 | 0.89µM*
Cc1ccccc1OCCCC(=O)Nc1ccc(S(=O)(=O)Nc2onc(C)c2C)cc1 | -3% | · | -1 | 5 | 11%
C/C(=N\NC(=O)c1ccncc1)c1cccs1 | 29%[10 µM] | -1% | 0 | 10 | ?
Cc1ccc(S(=O)(=O)C(NC(=O)c2ccccc2)=C(Cl)Cl)cc1 | · | · | 4 | -22 | ·
Cc1ccc(C)n1-c1sccc1C(=O)O | -8% | 1% | -68* | -6 | -2%
COc1ccc(/C=N/N2C(=O)CSC2=S)cc1 | 3% | -5% | -18 | 3 | 16µM*
COC(=O)c1ccc(NC(=O)c2cc(-c3ccncc3)nc3ccccc23)cc1 | · | · | -3 | 0 | ·
COc1cccc(OCCSc2nnc3sc4ccccc4n23)c1 | · | -1% | -19 | ? | -22%[0.365 µM]
C=CCNC(=S)NNc1nc2c(c(=O)[nH]1)C1(CCCCC1)Cc1ccccc1-2 | 1.8µM* | -3% | -23 | -4 | 1µM*
O=C(Nc1ccc(NC(=S)NC(=O)c2cccs2)cc1)c1ccccc1 | 16µM* | 0% | -5 | -4 | 7.9µM*
C=CCOC(=O)/C=C/NC(=O)/C=C/C=C/CCCCCCCC(C)O (stereo not drawn) | 0%[10 µM] | · | · | · | -6%[10 µM]
COc1ccccc1/C=C\C=N\n1c(-c2ccc(Cl)cc2)n[nH]c1=S | ? | -8% | -13 | -3 | 1.6µM*
NCCCCCCNS(=O)(=O)c1cccc2c(Cl)cccc12 | 15% | · | 0 | -6 | 25%
O=C(NCc1n[nH]c(=S)n1-c1ccc(Cl)c(Cl)c1)c1cccs1 | 6% | -16% | 3 | 3 | 16µM*
CC1=NN(c2nc(-c3ccc(C)cc3)cs2)C(=O)C1N=Nc1ccccc1O (stereo not drawn) | 3% | -5% | -29 | -8 | 3%
COc1ccc(C(NC(C)=O)c2nccc3cc(OC)c(OC)cc23)cc1OC (stereo not drawn) | -9% | -1% | 10 | 0 | 12%
NC(=S)N=Nc1c(O)n(Cc2ccc(Br)cc2)c2ccccc12 | 0.89µM* | 0% | -8 | -6 | 0.79µM*
C[C@@H]1Cc2c(O)c(O)cc(O)c2C(=O)O1 | -4% | -9% | -6 | 2 | 20%
Cc1ccc(C(C#N)c2ccc3c(C(F)(F)F)cc(C(F)(F)F)nc3n2)cc1 (stereo not drawn) | -26% | 3% | ? | ? | 21%
COc1cc(CN2CCCCCC2)cc(OC)c1 | -4% | -3%[11.5 µM] | 13 | 9 | 8%
Cc1c(Cl)cccc1NC(=O)CSc1nc(=O)n(CCCN2CCOCC2)c2c1CCCC2 | · | · | -1 | 0 | ·
C=CCN1C(=O)N/C(=C/c2ccc(N3CCOCC3)o2)C1=O | 5µM* | ? | · | · | 7.1µM*
CCCCn1c(=O)n(Cc2cccc(F)c2)c(=O)c2c1ncn2Cc1ccco1 | ? | ? | -5 | 8 | 3.2µM*
[O-]c1c[n+](-c2ccc(-[n+]3cc([O-])on3)cc2)no1 | -25%[10 µM] | 5% | -6 | 5 | 2%
CC(C)(C)OC(=O)NCCCCCNC(=O)c1[nH]cnc1C(=O)Nc1ccc(Cl)cc1 | · | · | -11 | -3 | ·
SMILES | VP16 counter | PKM2 act | Six1-Eya2 inh | CtBP-E1A blk | RORgamma inh
CCc1cc2c(Sc3nc4ccccc4s3)ncnc2s1 | ? | -2% | 2 | 4 | 8.9µM*
O=C(Nc1nc2n(n1)C(c1ccccc1)C=C(c1ccccc1)N2)c1ccco1 (stereo not drawn) | 2% | 9% | 0 | -19 | -22%
COc1cc(SC)ccc1C(=O)Nc1ccc(C)cc1 | 20µM* | 2% | 6 | 0 | ?
CN(C(=O)CCS(=O)(=O)c1ccc2c(c1)oc(=O)n2C)C1CCCCC1 | -1% | · | 3 | -6 | -10%
CCOC(=O)c1ccc(-c2ccc3oc(-c4ccsc4)cc(=O)c3c2)cc1F | · | · | 8 | 5 | ·
Cc1ccc(/C=C2\CC(C)CC3=C2NC(=S)NC3c2ccc(C)cc2)cc1 (stereo not drawn) | ? | -5% | 0 | -3 | 3.2µM*
Cc1ccc(NC(=O)CCNC(=O)c2ccc(Cl)cc2)nc1 | 6% | 4% | -7 | -12 | 35%
O=C1CCC[C@@H]2Cc3nc4cc5c(cc4cc3[C@@H]3CCN1[C@H]23)OCO5 | · | · | ? | -12 | ·
O=C(NC(=S)NC1CCCC1)c1ccccc1 | 10µM* | 1% | -15 | -16 | 7.1µM*
Cc1nc(-n2[nH]c3c(c2=O)CCCC3)[nH]c(=O)c1Cc1ccccc1 | 2.5µM* | -1% | ? | ? | 2.2µM*
CC(C)(C)c1ccc(OCC(=O)Nc2ccncc2)cc1 | -8% | 0% | -12 | 2 | ?
COc1ccccc1NCC(=O)N/N=C/c1c(O)ccc2ccccc12 | 2.8µM* | · | -11 | -21 | 0.89µM*
CCOc1ccc2nc(N/C(N)=N/C(=S)Nc3cccc(C)c3)nc(C)c2c1 | 3.5µM* | -6% | -9 | -13 | 1.6µM*
c1ccc(-c2csc3ncnc(NCCCN4CCOCC4)c23)cc1 | -20% | 14% | -4 | -1 | 8%
Cc1ccc(CSCC(=O)Nc2ccc(N3CCOCC3)cc2N2CCOCC2)cc1 | · | · | -1 | -1 | ·
O=C(NC(=S)Nc1ccc(N2CCOCC2)cc1)c1cncc(Br)c1 | 8.9µM* | 1% | -9 | -12 | 5µM*
Sc1oc(-c2ccccc2)cc1C=Nc1ccccc1 | 18µM* | -7% | -71* | -73* | 13µM*
CCOC(=O)c1ccc(-n2c(N)c(C(=O)NCc3ccco3)sc2=S)cc1 | -10% | ? | -27 | -14 | 31%
Cc1[nH]c2ccccc2c1CCN(Cc1cccs1)C(=S)Nc1ccccc1 | -2% | -2% | -19 | -10 | 5.6µM*
CCc1ccc(N2C(=O)C(Cl)=C(N3CCCCCC3)C2=O)cc1 | 24% | · | 12 | 32 | ?
CN(C)C(=S)NC(=NCc1ccc([N+](=O)[O-])cc1)c1ccccc1 | -21% | -4%[0.46 µM] | -4 | -7 | 20µM*
FC(F)Oc1ccc(NC(=S)NCc2ccccc2)cc1 | ? | 1% | 3 | 0 | 13µM*
COc1ccc(NC(=S)Nc2cnc3ccccc3c2)c(OC)c1 | -8% | -15% | 1 | · | 11µM*
CCc1cc2c(=O)c(-c3ccc4c(c3)OCCO4)c(C)oc2cc1OS(C)(=O)=O | 20µM* | -1% | 1 | -8 | -4%
CC(C)c1ccc(NC(=O)CSc2nc3ccsc3c(=O)n2CCC(=O)O)cc1 | -11% | · | -2 | 2 | 13%
FC(F)(F)c1ccccc1NC(=S)N1CCN(c2ncccn2)CC1 | -10% | 1% | -1 | 2 | 13µM*
COc1ccc(C(NC(=O)CN2CCCCCC2)c2ccc(OC)cc2)cc1 | -19% | -5% | -2 | -7 | -1%

Bioassay records (PubChem)
